From PubChem
CYP2C19 inh: human CYP2C19 inhibition; inhibition, % at 5 µM; hit rate 21% among 96,000; P33261; CYP2C19 Supersomes, luciferin-H EGE luminescence, 30 min;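 active = CYP2C19 inhibition above a set limit at 5 µM in the primary screen, cut at about 50% in these data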
CYP2C19 act: cytochrome P450 2C19 (human) activation. P33261. recombinant CYP2C19, luciferin-H EGE luminescence; hits give high values; 0 = fully inhibited enzyme, 1 = untreated enzyme. activation factor at 5 µM. 96,000 tested, under 10 active;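 active = activation factor of at least 2 at 5 µM in the primary screen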
CYP2C9 inhib: blocks human cytochrome P450 2C9; P11712; CYP2C9 Supersomes, luciferin-H conversion, luminescence; inhibition, % at 5 µM; hit rate 20% among 96,000; AID 777;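 active = blocking of liver enzyme CYP2C9 beyond about 50% at 5 µM, limit read from the data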
sEH inh: soluble epoxide hydrolase (human) inhibition; inhibition, % at 2 µM; hit rate 0.34% among 91,000; recombinant human sEH enzymatic activity assay; P34913; in the data active = inhibition above about 80%
Target sequence (P34913 whole entry, looked up): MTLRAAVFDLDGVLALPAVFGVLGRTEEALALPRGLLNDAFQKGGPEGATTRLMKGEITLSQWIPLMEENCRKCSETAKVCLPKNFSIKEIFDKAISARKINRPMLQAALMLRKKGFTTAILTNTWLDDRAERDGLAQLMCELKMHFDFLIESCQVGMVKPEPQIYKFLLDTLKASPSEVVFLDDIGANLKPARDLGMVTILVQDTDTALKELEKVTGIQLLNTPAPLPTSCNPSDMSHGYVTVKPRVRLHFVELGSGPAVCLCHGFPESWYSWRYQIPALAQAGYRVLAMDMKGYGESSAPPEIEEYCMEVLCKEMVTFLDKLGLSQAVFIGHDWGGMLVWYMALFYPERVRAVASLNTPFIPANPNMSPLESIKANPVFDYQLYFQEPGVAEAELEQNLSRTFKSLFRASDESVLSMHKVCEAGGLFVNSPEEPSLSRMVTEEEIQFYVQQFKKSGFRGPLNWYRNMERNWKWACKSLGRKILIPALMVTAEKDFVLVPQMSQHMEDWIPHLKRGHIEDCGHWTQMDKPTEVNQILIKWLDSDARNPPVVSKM
CYP2C9 activ: CYP2C9 (human) activation. P11712. recombinant CYP2C9, luciferin-H conversion, luminescence; hits give high values; factor 1 = untreated enzyme, 0 = blocked. hit rate 1.4% among 96,000. AID 1024. activation factor at 5 µM;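 active = activation factor of 2 or more for CYP2C9 at a 5 µM dose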
sEH activator: activators of human soluble epoxide hydrolase; P34913; purified human sEH enzymatic activity, activator screen; activation, % at 2 µM; hit rate 0.04% among 91,000; AID 717; in the data active = activation above about 37%
Numbers stand for hits; – = inactive; · = no result shown. Compounds with a hit are over-represented: about 27% of the library has one in this group of screens.

SMILES | CYP2C19 inh | CYP2C19 act | CYP2C9 inhib | sEH inh | CYP2C9 activ | sEH activator
CCOC(=O)c1nn(-c2ccc(Br)cc2)cc1C(=O)c1cccc2ccccc12 | – | – | – | – | – | –
CCCCN(CC)CCCNC(=O)C1c2ccccc2C(=O)N(C)C1c1cn(C)c2ccccc12 (centres undefined) | – | – | – | – | – | –
CCCCn1c(SCc2nnc(-c3ccccc3)o2)nc2c1c(=O)n(C)c(=O)n2C | 64 | – | 77 | – | – | –
CCn1c(C)[n+](CC(O)COCC2CC=CCC2)c2ccccc21 (centres undefined) | – | – | – | – | – | –
CC1=CC(C)(C)C(C(=O)O)C(C(=O)O)C1 (centres undefined) | – | – | – | · | – | ·
Cc1ccc(S(=O)(=O)N2CCN(CCO)CC2)cc1-c1nnc2c3ccccc3c(C)nn12 | · | · | · | – | · | –
COc1ccc(Cc2nnc(SCC(=O)c3ccccc3)o2)cc1 | 77 | – | 79 | – | – | –
O=C(CCN1CCCCC1)NCC1OCCc2ccccc21 (centres undefined) | 86 | – | – | – | – | –
CCCCCOC(=O)C1=C(C)Nc2ncnn2C1c1cccs1 (centres undefined) | 78 | – | – | – | – | –
CS(=O)(=O)N1CCN(CC2CC3C=CC2C3)CC1 (centres undefined) | – | – | – | – | – | –
O=C(Cn1c(=O)n(Cc2ccco2)c(=O)c2c3c(sc21)CCCCC3)Nc1ccccc1 | – | – | – | – | – | –
O=C(NCC(c1cccs1)N1CCOCC1)c1cc2ccccc2o1 (centres undefined) | 74.6 | – | 74.5 | · | – | ·
CCc1ccccc1NC(=O)COC(=O)C1CC(=O)N(c2ccc(F)cc2)C1 (centres undefined) | – | – | – | – | – | –
Cn1cc([N+](=O)[O-])c(C(=O)Nc2cc(Oc3cccnc3)cc([N+](=O)[O-])c2)n1 | 72 | – | 78 | – | – | –
CCCCn1c(-c2csc3ccccc23)n[nH]c1=S | 97 | – | 89 | – | – | –
Cc1cc(C)nc(NS(=O)(=O)c2ccc(N3C(=O)C4CC=C(Cl)CC4C3=O)cc2)n1 (centres undefined) | – | – | – | – | – | –
CC1(C)CC(=O)C2=C(C1)Oc1ncn(CCCn3ccnc3)c(=N)c1C2c1ccccc1 (centres undefined) | 79 | – | 90 | – | – | –
Cc1cccc(NC(=S)N2CCC(C(=O)c3ccc(F)cc3)CC2)c1C | – | – | – | – | – | –
Nc1c(C(=O)NCc2ccco2)sc2nc(N3CCOCC3)c3c(c12)CCCC3 | – | – | 56.5 | – | – | –
CCN(CCNC(=O)c1cc(C)nn1-c1ccccc1)c1ccccc1 | 79 | – | – | · | – | ·
CC1Cc2cc(/C(O)=C3/C(=O)C(=O)N(Cc4ccco4)C3c3cccs3)ccc2O1 (centres undefined) | – | – | – | – | – | –
O=C(Nc1cccc2cccnc12)c1ccc2c(c1)OCCO2 | – | – | – | – | 2 | –
COc1ccc(N2C(=O)CSC23C(=O)Nc2ccccc23)cc1OC (centres undefined) | – | – | – | – | – | –
CCC(C)C(=O)Nc1nc(C)c(-c2csc(Nc3ccc(Cl)cc3)n2)s1 (centres undefined) | – | – | 58 | – | – | –
COc1ccc(CNc2nc3nc(C)c(Cl)c(=O)n3[nH]2)cc1OC | – | – | 76 | – | – | –
SMILES | CYP2C19 inh | CYP2C19 act | CYP2C9 inhib | sEH inh | CYP2C9 activ | sEH activator
CCC1Oc2ccccc2N(CC(=O)Nc2ccc3c(c2)OCCO3)C1=O (centres undefined) | · | · | · | – | · | –
CCOc1cc(-c2ccc(N)c(OCC)c2)ccc1N | 98.1 | – | 91.1 | – | – | –
O=C(c1ccc(F)cc1)C1CCN(C(=O)N2CCOCC2)CC1 | – | – | – | – | – | –
CCOC(=O)CSc1nc(N)c2c3c(sc2n1)CCCC3 | – | – | 62 | – | – | –
c1ccc(-c2noc(CSc3nnnn3C3CCCCC3)n2)cc1 | – | – | – | · | – | ·
O=[N+]([O-])c1ccc(-c2cnc(SCc3ccccc3Cl)[nH]2)cc1 | – | – | 52.1 | – | – | –
N#CCCNC(=O)CCN1CCOCC1 | – | – | – | – | – | –
CCN(CC)S(=O)(=O)c1cc(C(=O)OC)ccc1Cl | 62 | – | – | – | – | –
Cc1ccc(NC(=O)C2COc3ccccc3O2)nc1 (centres undefined) | 89.8 | – | – | – | – | –
Cc1ccc(NC(=O)CSC2=C(C#N)C(c3ccc4c(c3)OCO4)C3=C(CCCC3=O)N2)c(C)c1 (centres undefined) | 88 | – | 93 | – | – | –
CCOC(=O)c1[nH]c(COC(=O)C2CC(=O)N(Cc3ccccc3)C2)c(C(=O)OCC)c1C (centres undefined) | – | – | 60 | – | – | –
Cc1c(Cl)c([N+](=O)[O-])nn1CC(=O)NC12CC3CC(CC(C3)C1)C2 | 79.0 | – | – | – | – | –
COc1ccc(O)c(CN2CCN(C/C=C/c3ccccc3)CC2)c1 | – | – | – | · | – | ·
